From the supplement of paper PMC10981050
Several values for one entry are separate records, joined by “and”; a condition that tells them apart may be missing. Equal entries are not always repeated. Structures can show the parent of a compound that is named as a salt.

Assays:
Test in all cases: cell viability relative to vehicle control; higher = less cytotoxic
Conditions in all cases: 10 µM
K562 = test system: K562
Summary of the method: (§1)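 CRISPR-edited mutant clones and isogenic wild-type clones from four leukaemia lines were screened against Selleck bioactive, kinase and epigenetic probe libraries, with identity-inconsistent compounds excluded. Each compound was acoustically dispensed at a single 10 µM dose into 384-well plates holding 2000 cells in 50 µL medium per well. After 48 h the supernatant was removed and CellTiter-Glo luminescence was read. Viability was expressed as percent of the on-plate vehicle control and analysed in Genedata Screener.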

MARIMO = test system: MARIMO
Summary of the method: as §1

MOLM14 = test system: MOLM14
Summary of the method: as §1

OCI-AML2 = test system: OCI-AML2
Summary of the method: as §1

Compound | cell viability (K562; SRSF2 genotype: SRSF2 P95H/wt) | cell viability (K562; SRSF2 genotype: SRSF2 wt/wt) [%] | cell viability (MARIMO; SRSF2 genotype: SRSF2 P95H/wt) [%] | cell viability (MARIMO; SRSF2 genotype: SRSF2 wt/wt) [%] | cell viability (MOLM14; SRSF2 genotype: SRSF2 P95H/wt) [%] | cell viability (MOLM14; SRSF2 genotype: SRSF2 wt/wt) [%] | cell viability (OCI-AML2; SRSF2 genotype: P95H/wt) [%] | cell viability (OCI-AML2; SRSF2 genotype: wt/wt) [%]
CCNC(=O)Nc1ccc(-c2nc(N3CCOC[C@@H]3C)c3c(n2)C(C)(C)S(=O)(=O)C3)cc1 | 40% and 38.6% | 34.4 | 56.9 | 51 | 33.5 | 26.9 | 29.6 | 32
O=C(O)CCCCC(CCSCc1ccccc1)SCc1ccccc1 (stereo not drawn) | 106% and 104% | 100 | 99.6 | 111 | 100 | 103 | 94.6 | 112
CCOC(=O)c1c(C)n(C)c2ccc(O)cc12 [Mecarbinate] | 108% and 99.1% | 99.8 | 97.3 | 104 | 116 | 112 | 92.2 | 98.1
CCCN[C@H]1CCc2nc(N)sc2C1 [Pramipexole dihydrochloride] | 103% and 96.9% | 110 | 103 | 94.2 | 79.1 | 97.8 | 103 | 111
COc1ccc(C2CNC(=O)C2)cc1OC1CCCC1 (stereo not drawn) [Rolipram] | 92.9% and 98% | 98.6 | 104 | 102 | 101 | 103 | 108 | 110
O=c1[nH]c(=S)[nH]c2nc(-c3ccccc3)c(-c3ccccc3)nc12 | 97.9% and 90.8% | 92 | 103 | 105 | 92.8 | 97.4 | 98.9 | 98.3
COc1cc(C=O)c([N+](=O)[O-])cc1OC | 104% | 110 | 95.3 | 92.6 | 95.8 | 109 | 111 | 125
C[C@H]1C[C@H]2[C@@H]3CCC4=CC(=O)C=C[C@]4(C)[C@H]3C(=O)C[C@]2(C)[C@@]1(O)C(=O)CO [Betapar (Meprednisone)] | 98.4% and 97.3% | 93 | 101 | 106 | 105 | 105 | 89 | 104
CC(=O)OC/C=C(\C)CCC=C(C)C [Geranyl acetate] | 102% and 95.2% | 107 | 104 | 112 | 99.2 | 111 | 97.2 | 103
CC1(C)S[C@@H]2[C@H](NC(=O)Cc3ccccc3)C(=O)N2[C@H]1C(=O)O.CCN(CC)CCOC(=O)c1ccc(N)cc1 [Penicillin G Procaine] | 107% and 104% | 101 | 104 | 118 | 99.7 | 109 | 97.8 | 99.4
OC[C@@H](O)[C@@H](O)[C@@H](O)CO [Ribitol (Adonitol)] | 94.5% and 97% | 96.2 | 89.7 | 93.4 | 97.9 | 94.3 | 90 | 97.9
S=C=Nc1cccc(NC(=S)NCCCCNC(=S)Nc2cccc(N=C=S)c2)c1 | 98.3% and 104% | 98.8 | 106 | 105 | 102 | 106 | 109 | 106
O=C(c1ccc(Cl)cc1Cl)n1nnc2ccccc21 | 54.8% and 62.1% | 70.3 | 48.4 | 46.2 | 59.3 | 49.6 | 37.9 | 29.3
CC1=C[C@]2(O)O[C@@]3(CC2=C(C)C)[C@@H](C)CC[C@@H]13 [Curcumenol] | 106% and 103% | 99.5 | 96.5 | 109 | 102 | 99 | 88.6 | 99
O=C1CN(/N=C/C=C/c2ccc([N+](=O)[O-])o2)C(=O)N1 [Furagin] | 105% and 103% | 104 | 93.7 | 107 | 105 | 108 | 101 | 108
O=C(Nc1ccccc1)c1cc([N+](=O)[O-])ccc1Cl | 91.7% and 96.2% | 81.4 | 86.8 | 90.8 | 89.3 | 101 | 90.1 | 91.8
CCCN(CCC)S(=O)(=O)c1ccc(C(=O)O)cc1 [Probenecid (Benemid)] | 99.3% and 88.4% | 91 | 92.1 | 101 | 96.4 | 97 | 96.2 | 88.9
COc1ccc(C(=O)CC2(O)C(=O)Nc3c(Cl)ccc(Cl)c32)cc1 (stereo not drawn) | 16.2% and 28.8% | 27.4 | 7.08 | 8.57 | 6.9 | 2.04 | 4.82 | 10.3

Compound | cell viability (K562; SRSF2 genotype: SRSF2 P95H/wt) | cell viability (K562; SRSF2 genotype: SRSF2 wt/wt) [%] | cell viability (MARIMO; SRSF2 genotype: SRSF2 P95H/wt) [%] | cell viability (MARIMO; SRSF2 genotype: SRSF2 wt/wt) [%] | cell viability (MOLM14; SRSF2 genotype: SRSF2 P95H/wt) [%] | cell viability (MOLM14; SRSF2 genotype: SRSF2 wt/wt) [%] | cell viability (OCI-AML2; SRSF2 genotype: P95H/wt) [%] | cell viability (OCI-AML2; SRSF2 genotype: wt/wt) [%]
CCOC(=O)c1[nH]c2cc(Cl)ccc2c1C(C(=O)NC(C)(C)C)N(C=O)Cc1ccc(Cl)cc1 (stereo not drawn) | 78.9% and 75.1% | 75.3 | 68.1 | 74.4 | 44.1 | 57.5 | 77.3 | 64.2
CCCCC1=NC2(CCCC2)C(=O)N1Cc1ccc(-c2ccccc2-c2nnn[nH]2)cc1 [Irbesartan (Avapro)] | 85.5% and 88.8% | 86.3 | 88.7 | 101 | 90 | 85.5 | 95.7 | 94.1
CC(=O)OCC(=O)[C@@]1(O)CC[C@H]2[C@@H]3CCC4=CC(=O)CC[C@]4(C)[C@H]3C(=O)C[C@@]21C [Cortisone acetate (Cortone)] | 110% and 108% | 118 | 118 | 109 | 112 | 112 | 117 | 109
CCC/N=C1\S/C(=C\c2ccc(OC[C@H](O)CO)c(Cl)c2)C(=O)N1c1ccccc1C | 89.5% and 93.7% | 89.6 | 105 | 98.3 | 94.5 | 93.5 | 108 | 95.2
O=C1C(=C(O)C=Cc2ccc(O)cc2)C(O)=C([C@@H]2O[C@H](CO)[C@@H](O)[C@H](O)[C@H]2O)C(=O)C1(O)[C@@H]1O[C@H](CO)[C@@H](O)[C@H](O)[C@H]1O (stereo partly drawn) [Hydroxy safflor yellow A] | 90% and 88% | 84.7 | 90.1 | 97.3 | 85.4 | 87.7 | 89.7 | 104
O=C(OC[C@H]1O[C@@H](OC(=O)c2cc(O)c(O)c(OC(=O)c3cc(O)c(O)c(O)c3)c2)[C@H](OC(=O)c2cc(O)c(O)c(OC(=O)c3cc(O)c(O)c(O)c3)c2)[C@@H](OC(=O)c2cc(O)c(O)c(OC(=O)c3cc(O)c(O)c(O)c3)c2)[C@@H]1OC(=O)c1cc(O)c(O)c(OC(=O)c2cc(O)c(O)c(O)c2)c1)c1cc(O)c(O)c(OC(=O)c2cc(O)c(O)c(O)c2)c1 [Tannic acid] | 96.5% and 87.2% | 98.5 | 98.7 | 99.3 | 89.6 | 92.2 | 106 | 94.8
C[C@]12C=CC(=O)N[C@@H]1CC[C@@H]1[C@@H]2CC[C@]2(C)[C@@H](C(=O)Nc3cc(C(F)(F)F)ccc3C(F)(F)F)CC[C@@H]12 [Dutasteride] | 94.4% and 96.6% | 95 | 102 | 94.1 | 96 | 98.3 | 101 | 94.7
Cc1c(C)c2c(c(C)c1O)CCC(C)(CCCC(C)CCCC(C)CCCC(C)C)O2 (stereo not drawn) [Vitamin E] | 96.5% and 100% | 108 | 106 | 104 | 105 | 104 | 106 | 100
N#CSc1cc(SC#N)c(N)nc1N | 8.53% and 15.5% | 33.9 | 4.65 | 1.5 | 3.35 | 0.44 | 0.31 | 0.95
CN(C)c1cccc(-c2c3c(=O)n(-c4ccccc4Cl)[nH]c3cc(=O)n2C)c1 | 100% and 98.2% | 101 | 109 | 126 | 104 | 99.7 | 101 | 114
Cc1cc(Nc2nc(N[C@@H](C)c3ccc(F)cc3)c(C#N)cc2F)n[nH]1 | 53.7% and 73% | 75.5 | 30.6 | 33.4 | 1.75 | 3.5 | 6.13 | 15.8
CN1CCN(c2nc(C3=C(c4c[nH]c5ccccc45)C(=O)NC3=O)c3ccccc3n2)CC1 [Sotrastaurin (AEB071)] | 88.8% and 91.3% | 81.6 | 72.4 | 80.5 | 30.8 | 21.6 | 32.8 | 50.3
NNC(=O)c1ccncc1 [Isoniazid (Tubizid)] | 106% and 109% | 112 | 101 | 107 | 107 | 106 | 102 | 115
CC(C)=CCC/C(C)=C/CC/C(C)=C/CC/C=C(\C)CC/C=C(\C)CCC=C(C)C [Squalene] | 101% and 105% | 99.6 | 111 | 105 | 101 | 101 | 110 | 108
COc1ccc(/C=C/C(=O)C2(C(=O)/C=C/c3ccc(OC)c(OC)c3)CCCCC2)cc1OC | 5.82% and 13.9% | 10.6 | 2.25 | 2.73 | 0.4 | 0.31 | 0.35 | 0.43
C=C1C2CCC3C2C(C)(C)CCCC13C (single isomer, unassigned; (+)) [(+)-Longifolene] | 105% and 104% | 110 | 96.6 | 107 | 103 | 106 | 103 | 115
COc1cc2c(cc1O)[C@@H](Cc1ccc(O)c(Oc3ccc(C[C@@H]4c5cc(OC)c(OC)cc5CCN4C)cc3)c1)N(C)CC2 [Daurisoline] | 30.5% and 37.4% | 15.9 | 3.28 | 9.42 | 1.06 | 0.83 | 1.65 | 1.01
CC1(C)CCC(C)(C)c2cc(NC(=O)c3ccc(C(=O)O)cc3)ccc21 [Tamibarotene] | 94.1% and 91.6% | 90.8 | 93.1 | 99.2 | 88.8 | 98.3 | 37.4 | 61.5
